Screening results deposited in PubChem BioAssay by National Center for Advancing Translational Sciences (NCATS).
In the library only some 8% were active in any assay of this set; here they are far more common.
KB-3-1 cytotox: KB-3-1 parental cell cytotoxicity; KB-3-1 viability, CellTiter-Glo ATP luminescence, 72 h; Potency, µM (highest dose often 46.1 µM), usual class: cytotoxic; 400,000 tested, 1.4% active; AID 1347075; further: on the % scale 0 is the no-effect control and ±100 the full control effect; nearly all actives have a fitted effect of over 60% in size
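Screening of KB-3-1 cells (DMEM, 10% FBS, phenol-red free) ran from lowest to highest compound concentration; after 72 h at 37 °C viability was read luminescently and curves fitted.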
HT1080NT lethal: kills 2HG-producing HT-1080-NT fibrosarcoma cells; AID 686970; Potency, µM (highest dose often 46.1 µM), inactives show at the highest dose activity, negative = less viability, actives largely listed as cytotoxic; HT-1080-NT fibrosarcoma viability, CellTiter-Glo ATP luminescence, 48 h; 360,000 tested, 1.6% active;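 further: NT is the 2HG producing partner of a matched IDH1 knockdown line; 0% = DMSO-treated cells and -100% = media-only wells without cells; nearly all actives have a fitted effect of over 55% in size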
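A 48-hour cytotoxicity screen used HT-1080-NT cells plated 2 hours before compound delivery. ATP-based CellTiter-Glo luminescence measured viability, normalized to DMSO and no-cell controls.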
MCF10A rereplic: inducers of DNA re-replication in MCF 10A breast cells; AID 624296; Potency, µM (doses to about 46.1 µM), for inactives: top-dose activity, positive = re-replication, most hits filed as activators; 350,000 tested, 2.9% active; MCF 10A DNA re-replication, Hoechst nuclear intensity, 48 h; further: % of control where 0% means no effect; nearly all actives have a fitted effect of over 50% in size
HT1080 IDH1KD tx: HT-1080 IDH1 knockdown cell toxicity (counter line); HT-1080 IDH1 knockdown viability, ATP luminescence, 48 h; Potency, µM (highest dose often 46.1 µM), inactives show at the top dose activity, negative = toxicity, actives largely listed as cytotoxic; 360,000 tested, 2% active;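 further: 0% = DMSO wells and -100% = cell-free medium wells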
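Cytotoxicity counter-line: IDH1KD HT-1080, 48 h, CellTiter-Glo. Curves classed by r2, magnitude and activity.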
KB-V1 MDR tox: kills drug-selected multidrug resistant KB-V1 cells. AID 1347076. KB-V1 MDR cells viability, CellTiter-Glo, 72 h. 400,000 tested, 3.4% active. Potency, µM (top dose mostly 46.1 µM), usual class: cytotoxic; further: on the % scale 0 is the no-effect control and ±100 the full control effect; nearly all actives have a fitted effect of over 60% in size
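Luminescent ATP read-out (CellTiter-Glo, 10 min) measures survival of drug-selected KB-V1 MDR cells after 72 h, 37 degrees C compound exposure. Medium: phenol-red-free DMEM, 10% FBS. Values from fitted concentration-response curves.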
SW480 rereplic: DNA re-replication induction in SW480 cells; AID 624297; SW480 DNA re-replication, Hoechst DNA content imaging, 48 h; Potency, µM (top dose mostly 46.1 µM), for inactives: at the top dose re-replication activation, hits mostly activators; 340,000 tested, 1.8% active; further: % of control where 0% means no effect; nearly all actives have a fitted effect of over 55% in size
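Hoechst fluorescence of nuclei (405 nm excitation, 500-530 nm emission) measured by plate-scanning imager after 48 hr compound exposure at 37 C; re-replication scored as increased number of nuclei with elevated intensity.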
Starred values were filed as active, the others as inactive; i = inactive; ? = inconclusive; / = no result given; [ ] = dose if it differs, or a comment. The call rests on the fitted dose curve; in most records, active means well fitted curve in the direction sought with a large enough effect; inconclusive means small, poorly fitted or top-dose-only effect, or another doubt; inactive means no such curve, though single readings can be large; an effect the other way counts as inactive or inconclusive. Potency means the concentration at half of the fitted maximal effect.

SMILES	KB-3-1 cytotox	HT1080NT lethal	MCF10A rereplic	HT1080 IDH1KD tx	KB-V1 MDR tox	SW480 rereplic
CCOCCOC(=O)COc1ccc2c(-c3ccccc3)cc(=O)oc2c1	i	8%	-69%	10%	i	?
Cc1c(C(=O)Nc2ccc(-c3nnc4n3CCCCC4)cc2)oc2c1ccc1ccccc12	?	?	?	15µM*	?	?
CSc1ccccc1NC(=O)COc1ccc(Cl)cc1C	?	17%	?	18%	13µM*	8%
O=C1NC(Cc2ccc(O)cc2)c2nc3ccc(Cl)cc3c(=O)n2-c2cc3ccccc3cc21 (configuration not stated)	?	15µM*	/	?	?	/
Cc1noc(C)c1COC(=O)c1cc(=O)[nH]c2ccccc12	?	0%	1%	-2%	5.8µM*	0%
C[n+]1ccc(/C=C/c2ccc(F)cc2)c2ccccc21	i	/	/	/	i	/
COc1cc(-c2nc3ccccc3nc2-c2ccc(O)c(OC)c2)ccc1O	i	-2%	1%	-20%	i	-7%
COc1cc(C(=O)N=C2SC3CS(=O)(=O)CC3N2c2ccccc2)cc(OC)c1OC (configuration not stated)	i	-13%	1%	11%	i	-6%
COc1cccc(Nc2nc(-c3cccc(N4C(=O)c5ccccc5C4=O)c3)cs2)c1	i	-14%	9%	-13%	i	-4%
COc1cc(C2C3=C(COC3=O)Oc3cc4c(cc32)OCO4)cc(OC)c1O (configuration not stated)	?	0.46µM*	?	?	?	?
COc1ccc(O)c(/C=N/NC(=O)c2ccc(OCc3cccc(Br)c3)cc2)c1	?	1.6µM*	?	5.2µM*	3.3µM*	4.1µM*
Cc1csc2nc(CN3CCN(CC(=O)N(C)C)CC3)cc(=O)n12	i	3%	-9%	8%	i	-21%
COc1cc(N2CCCC2)c(OC)cc1/C=C1/NC(=S)NC1=O	i	15%	?	-1%	?	6%
Cc1ccc(-c2noc(CSc3nnc(Cc4ccccc4)n3-c3ccc(Cl)cc3)n2)cc1	?	?	?	?	18µM*	?
O=C(Oc1c(-c2ccccc2)c(=O)n2c3c(cccc13)CC2)c1ccc(Cl)cc1	?	22%	2%	13%	i	0%
CCCCN(CC)CCCNC(=O)c1cc2c(=O)n(C)c3ccccc3c2n1C	16µM*	-5%	?	-21%	i	11%
O=C1/C(=C/c2ccncc2)SC(=S)N1C1CCS(=O)(=O)C1 (configuration not stated)	?	?	21µM*	-29%	?	21%
CCOc1ccc(N(C)S(=O)(=O)c2cc(-c3cc(C)no3)ccc2C(C)C)cc1	?	5%	?	-6%	i	?
Fc1ccc(C2=NN(c3ccccc3)C(c3ccco3)C2)cc1 (configuration not stated)	i	-14%	?	-13%	i	6.5µM*
CC(C)C(=O)Nc1cccc(-c2nc3ncccc3o2)c1	?	2%	-1%	1%	i	?
CCN(CC)c1ccc(/C=N/NC(=O)c2cccc(S(=O)(=O)N3CCOCC3)c2)cc1	i	-2%	0%	-24%	i	-5%
O=S(=O)(c1ccc(NCCOc2ccccc2)nc1)N1CCCC1	i	12%	-6%	8%	21µM*	-6%
Clc1cccc(Cl)c1C[n+]1cccc2ccccc21	?	?	5%	?	i	?
COc1ccc(Cn2cc(C(=O)c3ccccc3)c(=O)c3cc(OC)ccc32)cc1	i	-11%	0%	-14%	i	-8%
CC1(C)NC(=O)N(CCOCCOc2cccc(Oc3ccccc3)c2)C1=O	i	-16%	-5%	-18%	i	-4%
SMILES	KB-3-1 cytotox	HT1080NT lethal	MCF10A rereplic	HT1080 IDH1KD tx	KB-V1 MDR tox	SW480 rereplic
O=C(CN1CC(=O)Oc2ccccc21)OCC(=O)c1ccccc1	i	-26%	-7%	?	i	1%
Cc1cnc(C(=O)N2CCCC(N3CCN(c4cccc(C(F)(F)F)c4)CC3)C2)cn1 (configuration not stated)	i	-12%	5%	-1%	i	-1%
CCOC(=O)C1=C(N)Oc2ccc3ccccc3c2C1c1ccc(O)cc1 (configuration not stated)	i	-6%	18µM*	-17%	i	1%
CCC(NC(=O)Nc1nnc(C(F)(F)F)s1)(C(F)(F)F)C(F)(F)F	10µM*	3.3µM*	?	3.7µM*	4.1µM*	?
CC1CCCC(C)N1C(=O)c1cc2ncc(CCCl)cn2n1 (configuration not stated)	i	11%	-5%	7%	21µM*	-9%
CC(C)NC(=O)c1ccc(C2SCC(=O)N2Cc2ccccc2)cc1 (configuration not stated)	i	0%	7.3µM*	7%	i	11%
CC(C)c1nc(SCC(=O)N2CCCC2)c2ccccc2n1	i	-7%	6%	-29%	21µM*	-1%
Cc1ccc(C2(C)CC(C)(C)N(C(=O)CSc3nnc(C)s3)c3ccccc32)cc1 (configuration not stated)	?	?	?	?	?	1%
COc1ccc(-n2c(SCC(=O)O)nnc2-c2ccc(NC(=O)c3ccccc3)cc2)cc1	i	4%	-1%	3%	i	-6%
CC(NC(=O)CSc1nnc(COc2ccccc2)o1)c1ccccc1 (configuration not stated)	i	5%	14%	14%	i	3%
Cc1ccccc1NCc1ccc(O)c2ncccc12	i	3.2µM*	?	0.71µM*	?	3%
C=CCNc1cc(C(F)(F)F)nc(-c2ccccn2)n1	i	8%	3%	0%	i	-2%
O=C(Nc1ccn(Cc2ccc(Cl)cc2)n1)c1ccc2c(c1)OCO2	i	-27%	-5%	-4%	i	-4%
